# PubChem BioAssay (NCATS)
# Inconclusive results are not listed. A number with no mark means an inactive call. The source made the active and inactive calls. Calls come from the whole dose curve; as a rule, active = well fitted inhibition curve with a large enough effect; inconclusive = small, poorly fitted or top-dose-only effect; inactive = no such curve, though single readings can be large or run the other way. Starred links: 1 amine or outer side, 2 acyl side, 3 side chain; linkers in the order of their positions; H or OH if unused. Positions of bridges follow the written chain, without caps; N, C: chain ends. Non-standard residues stand in square brackets, D forms with d. Residues, ends and D or L forms follow the SMILES beside them. Chains are numbered I, II in the order given. *: point of attachment. Actinocin(9to1) = Cc1c2oc3c(C)ccc(C(=O)[*:1])c3nc-2c(C(=O)[*:2])c(N)c1=O; NMeV = CN[CH](C(=O)O)C(C)C; Nva = CCC[C@H](N)C(=O)O; Cbz = O=C(OCc1ccccc1)*; Sar = CNCC(=O)O
# Assay: Primary qHTS for small molecule stabilizers of the endoplasmic reticulum resident proteome: Secreted ER Calcium Modulated Protein (SERCaMP) assay (AID 1508630)
# Settings: SH-SY5Y GLuc-SERCaMP (Gaussia luciferase released on ER calcium loss) secretion, thapsigargin, luminescence; series mostly up to 38.4 µM; activity change, negative = inhibition: at the top concentration
# Procedure, shortened: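 The SH-SY5Y reporter protocol was run at 3 concentrations up to 38.3 uM (primary) or 11 concentrations (follow-up): 16 h compound, 100 nM thapsigargin for 4 h, then extracellular luciferase luminescence.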
# % is set by controls: 0 for no effect and ±100 for the full control effect.
Structure (SMILES),"activity change, negative = inhibition",outcome
COc1ccc2c(c1OC)C(=O)OC2[C@H]1c2c(cc3c(c2OC)OCO3)CCN1C (stereo partly drawn),70.4%,
Nc1nc(N)c2nc(-c3cccc(O)c3)c(-c3cccc(O)c3)nc2n1,69.8%,
C[C@H](NCc1ccc(OCc2cccc(F)c2)cc1)C(N)=O,218%,
C#C[C@]1(O)CC[C@@H]2[C@@H]3CCC4=CC(=O)CC[C@@H]4[C@H]3CC[C@@]21CC,96.6%,
C=C1C(=CC=C2CCC[C@]3(C)[C@@H]([C@H](C)CCCC(C)(C)O)CC[C@@H]23)C[C@@H](O)C[C@@H]1O,0%,
OC[C@H]1OC(O)C[C@@H](O)[C@H]1O (stereo partly drawn),98.1%,
CCCCCCCCCCCCc1ccc(S(=O)(=O)Nc2nncs2)cc1,46.4%,
CO[C@@H]1[C@@H](O)[C@H](O)[C@@H](n2c3c(Cl)cccc3c3c4c(c5c6cccc(Cl)c6[nH]c5c32)C(=O)NC4=O)O[C@@H]1CO,154%,
C=C1CCC2[C@](C)(CO)C(O)CC[C@]2(C)C1CC=C1C(=O)OCC1O (stereo partly drawn),-14.5% [at 76.3 µM],
Nc1nc(=O)n([C@H]2CSC(CO)O2)cc1F (stereo partly drawn),38.7%,
C[C@@]12C[C@@]3(O)O[C@@H](O1)[C@]1(COC(=O)c4ccccc4)[C@@H]3C[C@@]12O[C@@H]1O[C@H](CO)[C@@H](O)[C@H](O)[C@@H]1O,-1.58%,
C[C@H]1O[C@H](O[C@H]2[C@H](O)[C@@H](O)[C@@H](O[C@H]3[C@H](O)[C@@H](O)C(O)O[C@H]3CO)O[C@H]2CO)[C@H](O)[C@@H](O)[C@H]1N[C@H]1C=C(CO)[C@@H](O)[C@H](O)[C@@H]1O (stereo partly drawn),-12.3%,
CNC(=O)c1ccc(Nc2cc(Nc3ccccc3S(=O)(=O)C(C)C)c3cc[nH]c3n2)nc1,-6.71%,
CCC[C@@H](C=O)NC(=O)[C@H](CC(C)C)NC(=O)[C@H](CC(C)C)NC(=O)OCc1ccccc1 (Cbz-Leu-Leu-[Nva]-aldehyde),60.7%,
"Cc1c2oc3c(C)ccc(C(=O)NC4C(=O)NC(C(C)C)C(=O)N5CCCC5C(=O)N(C)CC(=O)N(C)C(C(C)C)C(=O)OC4C)c3nc-2c(C(=O)NC2C(=O)NC(C(C)C)C(=O)N3CCCC3C(=O)N(C)CC(=O)N(C)C(C(C)C)C(=O)OC2C)c(N)c1=O (stereo not drawn) (I: TVP[Sar][NMeV] / II: TVP[Sar][NMeV]; ester I:1-I:C, II:1-II:C; linker I:N-II:N via Actinocin(9to1); configuration not given here)",,inactive
CC(=O)O[C@@]12CO[C@H]1C[C@H](O)[C@@]1(C)C(=O)[C@H](O)C3=C(C)[C@@H](OC(=O)C(O)[C@@H](NC(=O)OC(C)(C)C)c4ccccc4)C[C@@](O)([C@@H](OC(=O)c4ccccc4)[C@@H]21)C3(C)C (stereo partly drawn),21.4%,
C#C[C@]1(O)CC[C@@H]2[C@@H]3CCc4cc(O)ccc4[C@H]3CC[C@@]21C,64.8%,
CC(C)OC(=O)[C@H](C)N[P@](=O)(OC[C@H]1O[C@@H](n2ccc(=O)[nH]c2=O)[C@](C)(F)[C@H]1O)Oc1ccccc1,3.11%,
CC[C@@]1([C@@H]2O[C@@H]([C@H]3O[C@@](O)(CO)[C@H](C)C[C@H]3C)C[C@H]2C)CC[C@H]([C@]2(C)CC[C@]3(C[C@H](O)[C@@H](C)[C@@H]([C@@H](C)[C@@H](OC)[C@H](C)C(=O)O)O3)O2)O1,164% [at 21.6 µM],

Structure (SMILES),"activity change, negative = inhibition",outcome
O=C(O)C(=O)Nc1cccc(C2=NN=N[N]2)c1,16.1%,
CC(=O)OCC(=O)[C@@]1(O)CC[C@H]2[C@@H]3CCC4=CC(=O)CC[C@]4(C)[C@@H]3C(=O)C[C@@]21C,-9.88%,
CC(C=CC(=O)NO)=C[C@@H](C)C(=O)c1ccc(N(C)C)cc1,0%,
CC(C)(O)CC[C@@H](O)[C@](C)(O)[C@H]1CC[C@@]2(O)C3=CC(=O)[C@@H]4C[C@@H](O)[C@@H](O)C[C@]4(C)[C@@H]3CC[C@]12C,145%,
C=C1C(=O)O[C@H]2[C@@H]1CCC(C)=CCC[C@@]1(C)O[C@@H]21,376%,
COc1ccc([C@@H]2CNC(=O)C2)cc1OC1CCCC1,,inactive
Cc1ccc([N+](=O)[O-])cc1S(=O)(=O)N(C)N=Cc1cnc2ccc(Br)cn12,139%,
CC(=O)O[C@H]1C[C@@H]2CC[C@H]3[C@H]4C[C@H]([N+]5(C)CCCCC5)[C@@H](OC(C)=O)[C@@]4(C)CC[C@@H]3[C@@]2(C)C[C@H]1[N+]1(C)CCCCC1,5.73%,
CC(C)[C@H](CO)Nc1nc(Nc2cccc(Cl)c2)c2ncn(C(C)C)c2n1,,inactive
CCCNS(=O)(=O)Nc1ncnc(OCCOc2ncc(Br)cn2)c1-c1ccc(Br)cc1,24.7%,
CCc1cnn2c(NCc3ccc[n+]([O-])c3)cc(N3CCCC[C@@H]3CCO)nc12,253%,
CC(=O)OC[C@@H]1O[C@@H](n2ccc(=O)[nH]c2=O)[C@H](OC(C)=O)[C@H]1OC(C)=O,93.4%,
Cc1ccc(O)c(C(CCN(C(C)C)C(C)C)c2ccccc2)c1 (stereo not drawn),-23%,
C=CCNc1c(O)cc2c(O)c1C[C@@H](C)C[C@H](OC)[C@@H](O)[C@@H](C)C=C(C)[C@H](OC(N)=O)[C@@H](OC)C=CC=C(C)C(=O)N2,-27.9%,
N=c1ccn2c(n1)O[C@H]1[C@@H](O)[C@@H](CO)O[C@H]12,0%,
CON=C(C(=O)N[C@@H]1C(=O)N2C(C(=O)O)=C(CSC(=O)c3ccco3)CS[C@H]12)c1csc(N)n1,141%,
O=[N+]([O-])c1cn2c(n1)OC[C@@H](OCc1ccc(OC(F)(F)F)cc1)C2,113%,
N#CC(=C(N)Sc1ccc(N)cc1)c1ccccc1C(F)(F)F,111%,
COc1cc(C[C@@H](CO)[C@H](CO)Cc2ccc(O)c(OC)c2)ccc1O,119%,
